Results filed as inconclusive are left out. The source made the active and inactive calls. Calls follow the shape of the dose curve; as a rule, active = well fitted curve in the direction sought with a large enough effect; inconclusive = small, poorly fitted or top-dose-only effect, or another doubt; inactive = no such curve, though single readings can be large; an effect the other way counts as inactive or inconclusive.
Tests used:
HACAT = assay: qHTS assay to identify novel small-molecules to repurpose for Merkel cell carcinoma treatment (AID 1296009); settings: MCC and control cell lines, CellTiter-Glo viability, 72 h; at 44.8 µM (top of the series) unless noted; also: nearly all actives have a fitted effect of over 60% in size
Summary of the method: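 Cell viability measured by CellTiter-Glo following 72 hr compound treatment at 37 degree celsius, with NPC and MIPE libraries tested in 8- and 11-point concentration series.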

C33A = assay: Primary qHTS to identify gynecologic anti-cancer compounds using libraries of approved drugs and bioactive compounds (AID 1345084); settings: Gynecologic cancer cell panel viability, ATPlite luminescence, 48 h; series mostly up to 57.5 µM; also: % is scaled to controls: 0 for no effect and ±100 for the full control effect; nearly all actives have a fitted effect of over 55% in size
Summary of the method: (§1)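 Measured: luminescence after ATPlite addition (15 min, RT). Exposure: 48 h, 37 C, 5% CO2.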

CAOV3 = assay: as above; settings: Gynecologic cancer cell panel viability, ATPlite luminescence, 48 h; series mostly up to 57.5 µM
Summary of the method: as §1

CASKI = assay: as above; settings: Gynecologic cancer cell panel viability, ATPlite luminescence, 48 h; series mostly up to 57.5 µM
Summary of the method: as §1

Es-2 = assay: as above; settings: Gynecologic cancer cell panel viability, ATPlite luminescence, 48 h; series mostly up to 57.5 µM
Summary of the method: as §1

HeLa = assay: as above; settings: Gynecologic cancer cell panel viability, ATPlite luminescence, 48 h; series mostly up to 57.5 µM
Summary of the method: as §1

Hek293T = assay: as above; settings: Gynecologic cancer cell panel viability, ATPlite luminescence, 48 h, control line for the selectivity index; series mostly up to 57.5 µM
Summary of the method: as §1

JEG-3 = assay: as above; settings: Gynecologic cancer cell panel viability, ATPlite luminescence, 48 h; series mostly up to 57.5 µM
Summary of the method: as §1

C=C(C(=O)O)[C@@H]1CC[C@@]2(C)CCC[C@@](C)(O)[C@@H]2C1
inactive: outcome (HACAT) | Potency (C33A) | Potency (CAOV3) | outcome (CASKI) | Potency (Es-2) | Potency (HeLa) | Potency (Hek293T) | Potency (JEG-3)

C=C[C@H]1[C@H](O[C@@H]2O[C@H](CO)[C@@H](O)[C@H](O)[C@H]2O)OC=C(C(=O)OC)[C@H]1CCO
inactive: outcome (HACAT) | Potency (C33A) | Potency (CAOV3) | outcome (CASKI) | Potency (Es-2) | Potency (HeLa) | Potency (Hek293T) | Potency (JEG-3)

CNc1nc(Nc2cn(C(C)(C)C#N)nc2C)ncc1C(F)(F)F
inactive: outcome (HACAT) | Potency (C33A) | Potency (CAOV3) | outcome (CASKI) | Potency (Es-2) | Potency (HeLa) | Potency (Hek293T) | Potency (JEG-3)

OCC1OC(Oc2cc(O)cc(/C=C/c3ccc(OC4OC(CO)C(O)C(O)C4O)cc3O)c2)C(O)C(O)C1O (stereo not given)
inactive: outcome (HACAT) inactive [at 17.4 µM] | Potency (C33A) | Potency (CAOV3) | outcome (CASKI) | Potency (Es-2) | Potency (HeLa) | Potency (Hek293T) | Potency (JEG-3)

C=C1C(OC(C)=O)C(=O)C2C(C)(C)C(O)CCC2(C)C1CC(OC(C)=O)/C(C)=C/COC(C)=O (stereo not given)
inactive: outcome (HACAT) inactive [at 17.4 µM] | Potency (C33A) | Potency (CAOV3) | outcome (CASKI) | Potency (Es-2) | Potency (HeLa) | Potency (Hek293T) | Potency (JEG-3)

C[C@H]1[C@H](C)C[C@@H](C(=O)O)C2CC[C@]3(C)C(=CC[C@@H]4[C@@]5(C)CC[C@H](O)C(C)(C)[C@@H]5CC[C@]43C)[C@@H]21 (stereo not given in full)
inactive: outcome (HACAT) | Potency (C33A) | Potency (CAOV3) | outcome (CASKI) | Potency (Es-2) | Potency (HeLa) | Potency (Hek293T) | Potency (JEG-3)

O=C(NC/C=C/CN1CCN(c2cccc(Cl)c2Cl)CC1)c1ccc(-c2ccccn2)cc1
inactive: outcome (HACAT) | Potency (C33A) | Potency (CAOV3) | outcome (CASKI) | Potency (Es-2) | Potency (HeLa) | Potency (Hek293T) | Potency (JEG-3)

C[C@@H]1O[C@@H](O[C@H]2[C@H](O[C@H]3[C@H](O[C@H]4CC[C@@]5(C)C(CC[C@]6(C)C5CC=C5[C@@H]7CC(C)(C)CC(=O)[C@]7(C)CC[C@]56C)[C@@]4(C)CO)O[C@H](C(=O)O)[C@@H](O)[C@@H]3O)O[C@H](CO)[C@H](O)[C@@H]2O)[C@H](O)[C@H](O)[C@H]1O (stereo not given in full)
inactive: outcome (HACAT) inactive [at 9.27 µM] | activity change, negative = cytotoxicity (C33A) 0.189% [at 11.6 µM] | activity change, negative = cytotoxicity (CAOV3) 7.98% [at 11.6 µM] | activity change, negative = cytotoxicity (CASKI) 5.16% [at 11.6 µM] | activity change, negative = cytotoxicity (Es-2) -0.773% [at 11.6 µM] | activity change, negative = cytotoxicity (HeLa) 5.13% [at 11.6 µM] | activity change, negative = cytotoxicity (Hek293T) -1.22% [at 11.6 µM] | activity change, negative = cytotoxicity (JEG-3) 4.8% [at 11.6 µM]

CC(C)=CCC[C@](C)(O[C@@H]1O[C@H](CO[C@@H]2O[C@@H](CO)[C@H](O)[C@H]2O)[C@@H](O)[C@H](O)[C@H]1O)[C@H]1CC[C@]2(C)[C@@H]1[C@H](O)C[C@@H]1[C@@]3(C)CC[C@H](O[C@@H]4O[C@H](CO)[C@@H](O)[C@H](O)[C@H]4O[C@@H]4O[C@H](CO)[C@@H](O)[C@H](O)[C@H]4O)C(C)(C)[C@@H]3CC[C@]12C
inactive: outcome (HACAT) inactive [at 17.4 µM] | Potency (C33A) | Potency (CAOV3) | outcome (CASKI) | Potency (Es-2) | Potency (HeLa) | Potency (Hek293T) | Potency (JEG-3)

COc1cc(O)cc(C)c1C(=O)OC1C(CO)OC(n2ccc(=O)[nH]c2=O)C1OC(C)=O (stereo not given)
inactive: outcome (HACAT) inactive [at 17.4 µM] | Potency (C33A) | Potency (CAOV3) | outcome (CASKI) | Potency (Es-2) | Potency (HeLa) | Potency (Hek293T) | Potency (JEG-3)

CC1(C)Oc2ncnc(N)c2N=C1c1ccc(C2CCC(CC(=O)O)CC2)cc1 (stereo not given)
inactive: outcome (HACAT) | Potency (C33A) | Potency (CAOV3) | outcome (CASKI) | Potency (Es-2) | Potency (HeLa) | Potency (Hek293T) | Potency (JEG-3)

NC(=O)NCCCC(NC(=O)Cc1ccccc1)C(=O)O (stereo not given)
inactive: outcome (HACAT) | Potency (C33A) | Potency (CAOV3) | outcome (CASKI) | Potency (Es-2) | Potency (HeLa) | Potency (Hek293T) | Potency (JEG-3)

CC(C)(O)/C=C/C(=O)[C@](C)(O)[C@H]1[C@H](O)C[C@@]2(C)[C@@H]3CC=C4[C@@H](C=C(O[C@@H]5O[C@H](CO)[C@@H](O)[C@H](O)[C@H]5O)C(=O)C4(C)C)[C@]3(C)C(=O)C[C@]12C
inactive: outcome (HACAT) inactive [at 17.4 µM] | Potency (C33A) | Potency (CAOV3) | outcome (CASKI) | Potency (Es-2) | Potency (HeLa) | Potency (Hek293T) | Potency (JEG-3)

C[C@H]1CC(=O)C2=C(C1)C(O)C(O)[C@@]1(O)[C@H]2C(=O)c2cccc(O)c2[C@@H]1O (stereo not given in full)
inactive: outcome (HACAT) | Potency (C33A) | Potency (CAOV3) | outcome (CASKI) | Potency (Es-2) | Potency (HeLa) | Potency (Hek293T) | Potency (JEG-3)

C/C=C1/[C@H](O[C@@H]2O[C@H](CO)[C@@H](O)[C@H](O)[C@H]2O)OC=C(C(=O)OC)[C@H]1CC(=O)OCCc1ccc(OC(=O)C[C@@H]2C(C(=O)OC)=CO[C@@H](O[C@@H]3O[C@H](CO)[C@@H](O)[C@H](O)[C@H]3O)/C2=C/C)cc1
inactive: outcome (HACAT) inactive [at 9.27 µM] | activity change, negative = cytotoxicity (C33A) 3.14% [at 11.6 µM] | activity change, negative = cytotoxicity (CAOV3) 14% [at 11.6 µM] | activity change, negative = cytotoxicity (CASKI) 4.82% [at 11.6 µM] | activity change, negative = cytotoxicity (Es-2) 6.86% [at 11.6 µM] | activity change, negative = cytotoxicity (HeLa) 18.2% [at 11.6 µM] | activity change, negative = cytotoxicity (Hek293T) 5.22% [at 11.6 µM] | activity change, negative = cytotoxicity (JEG-3) 15.1% [at 11.6 µM]

Reference: PubChem BioAssay (NCATS)
